Source: PubChem
Rows were chosen to be rich in hits. Some 7.5% of all compounds tested hit in one or more screens of this group.
Luc counter = counter-screen: inhibitors of Kinase-Glo firefly luciferase. Q27757. Kinase-Glo luciferase, ATP luminescence, 8 min. Potency, µM (highest dose often 38.3 µM), for inactives: at the highest dose activity change, negative = inhibition, usual class: inhibitors. actives 0.28% (n = 200,000). AID 1379; note: % is set by controls: 0 for no effect and ±100 for the full control effect; nearly all actives have a fitted effect of over 60% in size
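Compound is pinned into ATP-containing buffer (10 uM ATP, imidazole pH 7.2, 7 mM MgCl2). Kinase-Glo luciferase reagent is then added. Light output is recorded following an 8-min room-temperature incubation.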
ELG1 genotoxic = induces genotoxicity in HEK293T cells with luciferase-tagged ELG1; HEK293T ELG1-luciferase reporter, luminescence, 16 h; Potency, µM (titrated, usually from 46 µM), for inactives: at the highest dose activity change, positive = activation, actives largely listed as activators; actives 1.3% (n = 330,000); AID 504466; note: % of control where 0% means no effect; nearly all actives have a fitted effect of over 60% in size
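ELG1-luciferase HEK293T cells, 2,000/well; compound pinned in; 16 hr, 37 °C, 5% CO2; ONE-Glo, 30 min RT; luminescence on CCD imager.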
Rab9 prom act = activators of Rab9 promoter; Huh7 Rab9 promoter-luciferase reporter, luminescence, 24 h; Potency, µM (titrated, usually from 9.22 µM), inactives show at the highest dose activation, negative = inhibition, hits mostly activators; actives 2.8% (n = 320,000); AID 485297; note: % of control where 0% means no effect; nearly all actives have a fitted effect of over 60% in size
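Measured in stably transfected Huh7 cells bearing a Rab9 promoter–luciferase construct: 24 h compound treatment at 37 °C, followed by luminescence detection.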
FLuc counter = counter-screen for miR-21 project: firefly luciferase inhibitors or activators; P08659; purified FLuc, Km substrates, luminescence inhibition; Potency, µM (highest dose often 57.5 µM), without a hit: at the highest dose activity change, negative = inhibition, usual class: inhibitors; actives 6.9% (n = 360,000); AID 588342;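 note: plate controls were vehicle for no effect and reference inhibitor for full effect; nearly all actives have a fitted effect of over 55% in size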
Target sequence (P08659 whole entry, looked up): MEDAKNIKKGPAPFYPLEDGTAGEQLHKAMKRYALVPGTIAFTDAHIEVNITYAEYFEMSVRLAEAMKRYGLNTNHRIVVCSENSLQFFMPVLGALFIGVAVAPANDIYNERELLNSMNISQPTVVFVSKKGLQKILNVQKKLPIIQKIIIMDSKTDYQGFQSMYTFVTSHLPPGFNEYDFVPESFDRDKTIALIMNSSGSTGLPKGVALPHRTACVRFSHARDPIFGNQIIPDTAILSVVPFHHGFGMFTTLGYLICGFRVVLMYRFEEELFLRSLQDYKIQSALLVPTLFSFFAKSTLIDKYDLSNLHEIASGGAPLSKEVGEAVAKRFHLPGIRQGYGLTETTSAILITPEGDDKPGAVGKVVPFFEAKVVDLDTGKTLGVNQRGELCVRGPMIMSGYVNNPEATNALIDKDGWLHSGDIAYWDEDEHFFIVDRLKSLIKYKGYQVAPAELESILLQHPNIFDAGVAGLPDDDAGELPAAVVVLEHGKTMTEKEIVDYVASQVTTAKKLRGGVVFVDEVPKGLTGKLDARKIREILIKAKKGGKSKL
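Purified P. pyralis luciferase, 10 nM final, with Km-level 10 uM D-luciferin and 10 uM ATP in 50 mM Tris acetate pH 7.5, 10 mM Mg acetate, 0.01% Tween-20, 0.05% BSA; 6-point qHTS titration about 60 µM downward; luminescence read.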
SMN2 splice enh = enhancers of SMN2 splice variant expression; HEK293 SMN2-luciferase splicing reporter, luminescence, 30-36 h; Potency, µM (titrated, usually from 46.1 µM), for the others: at the top dose activity change, positive = activation, most hits filed as activators; actives 2.8% (n = 210,000); AID 1458; note: % of control where 0% means no effect; nearly all actives have a fitted effect of over 55% in size
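qHTS luciferase splicing reporter: luminescence rises when SMN2 exon 7 is included in transfected HEK293 cells. Compound exposure lasted 30-36 h at 37C, with 4.5 mM final sodium butyrate as control, followed by a ONE-Glo read.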
NPC1 prom act = activates the NPC1 promoter. Huh7 NPC1 promoter luciferase reporter, 24 h. Potency, µM (doses to about 9.22 µM), without a hit: top-dose activation, hits mostly activators. actives 2.4% (n = 320,000); note: % of control where 0% means no effect; nearly all actives have a fitted effect of over 60% in size
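In 1536-well qHTS, Huh7 cells harboring an NPC1 promoter–luciferase construct received compound for 24 h; activation was quantified by luminescence following luciferase reagent addition.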
* marks the source's active call; other numbers are inactive results; ? = inconclusive; / = no result given; [ ] = dose if it differs, or a comment. Calls come from the whole dose curve; as a rule, active = well fitted curve in the direction sought with a large enough effect; inconclusive = small, poorly fitted or top-dose-only effect, or another doubt; inactive = no such curve, though single readings can be large; an effect the other way counts as inactive or inconclusive. Potency is the fitted concentration of half-maximal effect.

SMILES	Luc counter	ELG1 genotoxic	Rab9 prom act	FLuc counter	SMN2 splice enh	NPC1 prom act
CNC(=S)Nc1ccc(C)cc1	-3%	5%	-3%	2%	-3%	-4%
C=CC(c1ccccc1)C(C(=O)c1ccccc1)N(C)C (stereo unspecified)	10%	-3%	2%	2%	-8%	1%
O=C(N[C@@H](Cc1ccccc1)C(=O)N1CCN(S(=O)(=O)c2ccccc2F)CC1)c1ccco1	/	-1%	/	/	/	/
Cc1ccc(C(=O)NC(=S)Nc2ccc(NC(=O)c3cccs3)cc2)cc1[N+](=O)[O-]	1%	11%	-5%	9%	4%[1.84 µM]	-4%
CC(=O)Nc1nnc(SCC(=O)NC(C)(C)C)s1	-5%	-7%	12%	0%	-8%	17%
COc1ccc(-c2noc(-c3cccnc3)n2)cc1OC	-12%	?	3.5µM*	15µM*	?	?
Cc1ccc(S(=O)(=O)CCC(=O)Nc2nnc(-c3cccs3)o2)cc1	/	-4%	-3%	-1%	/	-1%
Cc1cccc(N2CCN(c3ncnc4c3cnn4-c3ccc(Cl)cc3)CC2C)c1 (stereo unspecified)	/	/	/	-2%	/	/
COc1cc(OC)c(NC(=O)C2=C(C)C(=O)OC23CCCCCC3)cc1Cl	/	/	/	3%	/	/
O=[N+]([O-])c1cccc(Cl)c1Cl	/	/	/	/	-4%	/
CC1CCC(NC(=O)c2ccc3c(c2)OCO3)CC1 (stereo unspecified)	/	0.46µM*	0.45µM*	2.7µM*	/	0.32µM*
O=C(CC1C(=O)NCCN1CC1CCCCC1)NCCCN1CCOCC1 (stereo unspecified)	/	1%	0%	-1%	/	-3%
COc1ccc(Cn2nnc(C(=O)Nc3ccc4c(c3)OCCO4)c2N)cc1Br	/	10%	13%	21µM*	/	-2%
COc1ccc(/C(N)=N/OC(=O)Cc2cccs2)cc1OC	1%	12%	6%	24µM*	23%	11%
Cc1ccn2c(Nc3ccccc3)c(-c3c[nH]c4ccccc34)nc2c1	/	/	/	-14%	11µM*	/
O=S(=O)(Nc1cc(Sc2ncn[nH]2)c(O)c2ccccc12)c1ccccc1	-1%	-13%	1%	11µM*	-113%	3%
COc1ccc(C(=O)Nc2ccc3[nH]ncc3c2)cc1	/	8.2µM*	2.8µM*	1.9µM*	/	0.89µM*
COc1ccc(NC(=O)CCSc2nc(-c3ccco3)cc(C(F)(F)F)n2)cc1	/	/	/	0%	-7%	/
CCc1cc(=O)n2c([nH]c3ccccc32)c1C#N	5%	15%	-6%	19µM*	-62%	-1%
CC(=O)Oc1ccc(-c2cccc(C(=O)O)c2)cc1	-3%	?	-1%	3.8µM*	-7%	12%
Cc1csc(NC(=O)c2sc3nc(-c4cccs4)ccc3c2N)n1	-3%	?	-37%	3.8µM*	-5%	-31%
CCCNc1c(NC(=O)c2cccs2)c(=O)oc2ccccc12	/	0%	-3%	-3%	/	-1%
Cc1cc(N/N=C/c2ccccc2)nc(N2CCOCC2)n1	/	9%	1%	12µM*	/	5%
O=[N+]([O-])c1ccc2nc(/C=C/c3ccc(Cl)cc3)[nH]c2c1	-1%	-1%	?	5.4µM*	21%	?
Cc1ccc(C)c(NC(=S)c2nc3ccccc3s2)c1	-4%	4%	?	?	?	?
Cc1cc([N+](=O)[O-])ccc1NC(=O)c1csc(C)c1C	/	4.1µM*	2µM*	3.8µM*	/	1.4µM*
COc1ccc(C(=O)Nc2cccc(-c3ccc4nncn4n3)c2)cc1	1%	-6%	-4%	17µM*	-5%	-3%
COc1ccc(NC(=O)N2CCc3ccccc32)cc1	?	?	0.4µM*	1.7µM*	3.2µM*	0.63µM*
NC(=O)c1c(NC(=O)c2cccc(N3C(=O)CCC3=O)c2)sc2c1CCCCC2	/	15%	?	0.95µM*	/	30%
CCCCNC(=S)Nc1ccc(F)cc1	/	-2%	-2%	3%	/	0%
